From PubChem BioAssay AID540276 (National Center for Advancing Translational Sciences (NCATS), 2011)
Among all 300,000 compounds or so, about 5,400 (1.8%) were called active. Not shown: some 28% with an inconclusive outcome. This excerpt belongs to a sample that is enriched for actives. Values without a mark were called inactive. Calls follow the shape of the full dose curve; tested in HEK293 cells.

test: qHTS for inhibitors of binding or entry into cells for Marburg Virus; settings: Marburg virus pseudotyped entry inhibition, cell reporter; series mostly up to 37.8 µM; activity change, negative = inhibition: at the top concentration
% is scaled to controls: 0 for no effect and ±100 for the full control effect; potency is read from the fitted curve at half-maximal effect.

| Structure (SMILES) | activity change, negative = inhibition | Potency |
| --- | --- | --- |
| CC1CC(C)CN(CCC(=O)Nc2ccc3c(c2)CCC3)C1 (centres undefined) |  | 7.3 µM (active) |
| COc1ccc(S(=O)(=O)N2CCN(c3cnccn3)CC2)cc1 | -12.3% |  |
| Cc1cccc(Cn2c(SCCO)nc3c2c(=O)n(C)c(=O)n3C)c1 | -9.74% |  |
| O=C(NC(Cc1ccccc1)C(=O)N1CCCC(C(F)(F)F)C1)c1ccccc1 (centres undefined) | -0.92% |  |
| CCOc1cc(CNn2c(C)nnc2SCC(=O)NC(C)(C)C)ccc1OCC(=O)NC(C)(C)C | 8.16% [at 46.1 µM] |  |
| O=C(Nc1cccc2c1CCCC2)c1ccc(F)cc1 | 16.4% |  |
| COc1ccc(/C=C/C(=O)NC(=S)N2CCCC(C(N)=O)C2)cc1 (centres undefined) | -0.358% [at 46.1 µM] |  |
| CCCOc1ccccc1C1CC(=O)Nc2cc3c(cc21)OCO3 (centres undefined) |  | 6.31 µM (active) |
| Cc1ccc(C(=O)NNC(=O)c2ccncc2)cc1S(=O)(=O)N1CCCCC1 | -0.132% |  |
| O=C(Nc1cccc(Cl)c1Cl)c1ccccc1NC(=O)C1CC=CCC1C(=O)O (centres undefined) | -14.1% [at 46.1 µM] |  |
| COc1ccc(CNC(=O)C2CCN(C(=O)c3ccco3)CC2)cc1 | -12.6% [at 46.1 µM] |  |
| Cc1[nH]c(C)c(S(=O)(=O)N2CCC(C)CC2)c1C(=O)N1CCCC1 | 8.85% [at 46.1 µM] |  |
| COc1cc(/C=C2\SC(=S)N(Nc3ncc(C(F)(F)F)cc3Cl)C2=O)cc(OC)c1OC | -9.7% |  |
| c1ccc(C(CN2CCCCC2)c2ccccc2)cc1 | -13.7% |  |
| Cc1cccc(C(=O)OC(C)C(=O)NC2CCCc3ccccc32)c1O (centres undefined) | 1.02% [at 46.1 µM] |  |
| O=[N+]([O-])c1cc2ccccc2nc1-c1ccccc1 | 16.2% [at 46.1 µM] |  |
| Cc1cc(N2CCN(Cc3ccc4c(c3)OCO4)CC2)n2ncnc2n1 | 6.99% |  |
| Cc1ccc(CCC(=O)Nc2ncc(Cc3cc(Cl)ccc3Cl)s2)o1 |  | 0.651 µM (active) |
| COc1cccc(CNCCc2c[nH]c3ccccc23)c1OCc1ccccc1F |  | 7.3 µM (active) |
| COc1cc(OC)cc(C(=O)Nc2nnc(SCC(=O)NCC3CCCO3)s2)c1 (centres undefined) | 29.5% |  |
| COc1ccc(NC(=O)c2nc(-n3nc(C)cc3C)ccc2Cl)cc1Cl | 9.49% |  |
| OC(CNC1CCCCC1)c1ccccc1 (centres undefined) | 1.96% |  |
| CC1CC(C)CN(CC(=O)Nc2ccc(S(N)(=O)=O)cc2)C1 (centres undefined) | 0% |  |
| O=C1CCCCC1Sc1ccc(Cl)cc1[N+](=O)[O-] (centres undefined) | 13% [at 46.1 µM] |  |
| CCCCCCCCn1c2c(c(=N)c3c1CCC3)CCCC2 |  | 5.01 µM (active) |
| CN(CC(=O)NCc1cccnc1)S(=O)(=O)c1cc(Cl)ccc1Cl | -29.2% |  |
| COCc1ccc(C(=O)NC2CC(C)(C)Cc3c2cnn3-c2ccc(C)cc2)o1 (centres undefined) | -15.2% |  |

| Structure (SMILES) | activity change, negative = inhibition | Potency |
| --- | --- | --- |
| COc1cc2[nH]c(O)c(C=O)c2cc1OC | 0.231% [at 46.1 µM] |  |
| CC1CN(CCCOc2ccccc2-c2ccccc2)CC(C)O1 (centres undefined) | -9.52% [at 46.1 µM] |  |
| O=C(CSc1nnc(N2CCOCC2)n1-c1cccc(F)c1)N1CCN(c2ccccn2)CC1 | -2.18% |  |
| Cn1c(=O)c2c(O)c(C=NCC3CCCCC3)c(=O)n(C)c2n(C)c1=O | 4.39% [at 46.1 µM] |  |
| O=C(CCc1ccc(S(=O)(=O)N2CCOCC2)cc1)Nc1ccc2ccccc2c1 | -24% |  |
| COCCn1c(C)cc(C(=O)CSc2nnc(C3CC3)n2C2CC2)c1C | 10.6% |  |
| CC(=O)c1cccc(-c2ccc(CN3C(CC(C)C)C(=O)N(Cc4cn(CC5CCCCC5)nn4)CCS3(=O)=O)cc2)c1 (centres undefined) | 0.481% |  |
| O=C(Nc1ccccc1Cl)/C(Cl)=C(\Cl)S(=O)c1ccccc1 (centres undefined) |  | 3.16 µM (active) |
| COc1ccccc1C(=O)NCCC(=O)NCC(c1ccco1)N1CCCCC1 (centres undefined) | 0.853% |  |
| CCOc1ccc(NC(=O)C(C)N2C(=O)c3ccccc3C2=O)cc1 (centres undefined) | 3.67% |  |
| COC(=O)C1CCCCN1C(=O)c1ccc(OC2CCN(C(C)=O)CC2)c(OC)c1 (centres undefined) | 7.23% |  |
| Cc1cc(C)c(C)c(S(=O)(=O)Nc2cccnc2)c1C | -4.45% [at 46.1 µM] |  |
| Cc1ccc(CN2CCN(Cc3ccc4ncccc4c3)CC2CCO)cc1 (centres undefined) | -22.5% [at 46.1 µM] |  |
| O=C(CCCO)N/N=C/c1cc(Br)ccc1O | -6.14% |  |
| O=C(c1ccc(NS(=O)(=O)c2ccc3[nH]c(=O)[nH]c3c2)cc1)N1CCCCC1 | -1.17% |  |
| Cc1nc(/N=C(\N)NC(=O)NC2CCCCC2)nc2ccccc12 |  | 7.94 µM (active) |
| Cc1ccccc1NC(=S)N(CCCN1CCOCC1)Cc1cccs1 | 18.9% |  |
| Nc1nc(Nc2ccccc2)nc(NCCO)c1[N+](=O)[O-] | 1.16% |  |
| O=C(CC(=O)Nc1ccc(Cl)c(Cl)c1)N/N=C/c1ccc(O)cc1 | -16.3% |  |
| Cc1ccc(NC(=O)c2cc(-c3ccc(C)o3)nc3ccccc23)nc1 | -6.53% |  |
| CN(Cc1ccccc1)C(=O)C(=O)c1cn(CC(=O)N2CCCC2)c2ccccc12 | 8.79% [at 46.1 µM] |  |
| CC(C)CC(=O)Nc1ccc(Cc2ccncc2)cc1 | 7.63% [at 46.1 µM] |  |
| CC[C@]12c3[nH]c4ccc(Cl)cc4c3CCN1C(=O)[C@@H](CC(=O)NCCCOC)C[C@@H]2C(=O)N1CCN(C(=O)c2ccco2)CC1 | -1.78% |  |
| Cc1cccc(NC(=O)c2cccnc2Cl)n1 | 4.02% [at 46.1 µM] |  |
| CCOc1cc(CNCc2ccccn2)ccc1OCC(=O)NC(C)(C)C |  | 7.08 µM (active) |
| Cc1noc(/C=C/c2ccco2)c1S(=O)(=O)N1CCC(C(=O)Nc2ccc(Cl)cn2)CC1 |  | 6.51 µM (active) |
| COc1ccc(OC)c(Cc2cnc3nc(N)nc(N)c3c2C)c1 |  | 0.112 µM (active) |
